# High-throughput results deposited in PubChem by several laboratories.
# An excerpt weighted towards active compounds, which were near 2.7% of everything screened.
# SENP8 block-1: human SENP8 protease inhibitors, primary screen, biochemical, fluorescence, Nedd8 protein substrate, uHTS. recombinant SENP8. inhibition, % at 20 µM. 360,000 tested, 0.64% active; in the data active = inhibition mostly above about 40%, no sharp cut-off; inactive = mostly below about 27%
# Target sequence (Q96LD8 whole entry, looked up): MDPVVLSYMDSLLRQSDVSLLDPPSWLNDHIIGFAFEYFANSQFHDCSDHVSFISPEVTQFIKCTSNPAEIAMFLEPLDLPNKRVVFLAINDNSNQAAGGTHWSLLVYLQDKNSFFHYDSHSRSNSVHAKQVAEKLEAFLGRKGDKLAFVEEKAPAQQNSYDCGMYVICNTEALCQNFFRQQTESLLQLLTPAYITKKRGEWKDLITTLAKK
# SENP7 block: SENP7 protease inhibitors, primary screen, biochemical, luminescence, uHTS. Sentrin-specific protease 7 (Homo sapiens), Q9BQF6. recombinant SENP7, Z-RLRGG-aminoluciferin luminescence, 40 min. inhibition, % at 5 µM. 330,000 tested, 1.5% active;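 active = inhibition above about 50% at the single test dose, limit read from the data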;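 note: plate controls were DMSO with enzyme for no effect and no enzyme buffer wells for full effect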
# HSP90 inh: HSP90 inhibitors, primary screen, cell lysate, luminescence; Rabbit reticulocyte lysate, luciferase refolding luminescence, 3 h; 290,000 tested, 0.91% active; inhibition, % at 5.6 µM;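 active = inhibition above the screen-wide mean plus 3 SD, computed separately per campaign, cut at about 16% in these data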;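 note: 0% = DMSO wells and 100% = 60 µM geldanamycin wells; inhibitors lower the luminescence because luciferase stays unfolded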
# SENP8 block-2: SENP8 protease inhibitors, primary screen, biochemical, luminescence. purified SENP8, Z-RLRGG-aminoluciferin cleavage. inhibition, % at 10 µM. 330,000 tested, 1.2% active. AID 2540, 2010; in the data active = inhibition above about 50%
# SENP6 inh: SENP6 protease inhibitors, primary screen, biochemical, luminescence, uHTS; Sentrin-specific protease 6 (Homo sapiens), Q9GZR1; Recombinant SENP6 catalytic domain, aminoluciferin luminescence; inhibition, % at 10 µM; 330,000 tested, 1.8% active; AID 2599, 2010;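 active = inhibition above about 50% at the single tested dose, limit read from the data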;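 note: plate controls were DMSO wells with enzyme for no effect and DMSO wells lacking enzyme for full effect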
# Target sequence (Q9GZR1 628-1112 limits assumed): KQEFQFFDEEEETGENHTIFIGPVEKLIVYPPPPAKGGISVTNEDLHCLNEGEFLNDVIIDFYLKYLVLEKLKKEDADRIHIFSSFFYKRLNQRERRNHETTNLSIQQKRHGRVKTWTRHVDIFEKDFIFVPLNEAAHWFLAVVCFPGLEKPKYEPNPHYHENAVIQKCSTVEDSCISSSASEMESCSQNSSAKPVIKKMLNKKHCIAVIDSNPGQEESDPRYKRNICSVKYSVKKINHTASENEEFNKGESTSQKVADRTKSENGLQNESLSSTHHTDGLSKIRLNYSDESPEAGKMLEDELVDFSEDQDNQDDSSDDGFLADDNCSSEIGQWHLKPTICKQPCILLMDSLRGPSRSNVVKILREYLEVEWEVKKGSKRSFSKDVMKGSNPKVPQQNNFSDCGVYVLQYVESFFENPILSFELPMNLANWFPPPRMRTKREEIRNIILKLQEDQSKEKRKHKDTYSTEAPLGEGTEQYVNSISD
# HSP90 confirm: HSP90 inhibitors, confirmation, cell lysate, luminescence; shares compounds with HSP90 inh; rabbit reticulocyte lysate, luciferase refolding luminescence, 3 h; inhibition, % at 5.9 µM; 2,300 tested, 64% active; AID 1846, 2009; in the data active = inhibition above about 18%;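 note: 0% = vehicle wells and 100% = reference inhibitor wells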
# luciferase ctr: firefly luciferase inhibitors, HSP90 counter-screen, confirmation, artefact control for HSP90 inhibitor project, biochemical, luminescence, triplicate. inhibition, % at 5.9 µM. 2,300 tested, 48% active. purified native firefly luciferase. AID 1847, 2009. shares compounds with HSP90 inh;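 active = inhibition above the mean inhibition of all tested sample wells plus 3 SD, cut at about 10% in these data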;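 note: 0% = DMSO with luciferase and 100% = wells lacking luciferase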
# Starred values were filed as active, the others as inactive; nt = not tested or not shown.
SMILES,SENP8 block-1,SENP7 block,HSP90 inh,SENP8 block-2,SENP6 inh,HSP90 confirm,luciferase ctr
CC(C)CNC(=O)c1cc(-c2ccc3c(c2)OCO3)on1,-37.1,32.4,31.1*,12.4,41.7,37.8*,24.2*
Cc1ccc(C(=O)C2=C(O)C(=O)N(Cc3ccco3)C2c2ccc(N(C)C)cc2)o1 (stereo not drawn),6.0,-7.9,8.7,-5.7,-7.3,nt,nt
CC1(C)Oc2ccc(C(=O)NC3CCCCC3)cc2N(CC#N)C1=O,3.3,-4.8,-1.1,4.9,0.3,nt,nt
CC(C)C(=O)Nc1cccc(-c2cn3ccccc3n2)c1,-21.3,-1.1,16.2*,-3.5,-2.2,nt,nt
Cc1cc2nc(-c3ccc(SCC(=O)NC(C)C)nc3)[nH]c2cc1C,nt,10.6,-0.8,1.4,7.8,nt,nt
Nc1nc(-c2ccccc2)cs1,13.5,-13.3,4.7,-14.6,-0.5,nt,nt
NC(=O)CSc1nnc(-c2ccc(O)cc2)n1Cc1ccco1,11.6,1.6,-0.8,5.9,-0.1,nt,nt
CCOC(=O)N1CCN(C(=O)C2CCN(S(=O)(=O)c3ccc(NC(C)=O)cc3)CC2)CC1,22.3,6.0,-1.2,6.2,13.7,nt,nt
CC(C)CC(=O)n1sc(NC(=O)c2ccccc2)nc1=O,-0.8,26.2,1.2,-0.3,-5.4,nt,nt
COc1cc(NS(=O)(=O)c2ccc(NC(=S)NC(=O)c3cccs3)cc2)nc(OC)n1,6.0,-5.5,4.2,-7.1,-14.7,nt,nt
COC(=O)N1C(=O)[C@](c2ccccc2)(C(C)C)N1C(=O)OC,8.5,-5.0,31.1*,3.4,-0.4,2.7,-2.1
COC(=O)c1ccc(NC(=O)C[n+]2ccccc2C)cc1,15.1,4.3,19.8*,1.8,11.9,1.0,-4.1
NNC(=O)c1cccc(COc2ccc(Br)cc2)c1,18.9,-4.2,59.6*,-7.1,10.0,49.0*,16.6*
Oc1c(Br)cc(Br)cc1CNn1cnnc1,6.9,-12.7,66.7*,-1.4,-8.0,-3.5,-4.5
C[C@@H](C(=O)Nc1ccc2ccccc2c1)[C@H]1C[C@]1(C)[C@H](NS(=O)(=O)c1ccccc1)c1ccccc1,nt,-1.0,0.9,2.1,-14.8,nt,nt
CCN(CC)C(=O)c1nc[nH]c1C(=O)N1CCC(C)CC1,3.8,8.6,nt,0.6,14.6,nt,nt
CCOc1cc(N2CCOCC2)c(OCC)cc1NC(=O)CSc1cccc[n+]1[O-],46.7*,-12.1,1.6,-12.0,-6.9,nt,nt
COc1cccc(C2=NCCc3cc4c(cc32)OCO4)c1OC,3.8,-2.8,-3.0,0.0,-13.8,nt,nt
O=C(N/N=C\c1ccc(Oc2ccccc2)cc1)c1csnn1,-0.2,76.7*,3.6,71.4*,74.9*,nt,nt
Oc1cccc(C=NCc2ccccc2)c1O,54.2*,17.3,3.7,14.1,0.1,nt,nt
c1coc(-c2cnc3ccccc3n2)c1,-492.0,nt,nt,nt,nt,nt,nt
O=C(Oc1ccc2ccccc2c1)C1CCC1,3.1,-23.1,37.1*,-22.8,-0.3,-2.7,-16.3
NS(=O)(=O)c1cccc(NC(=O)c2cc3ccccc3o2)c1,2.0,1.8,-0.1,-5.3,-2.0,nt,nt
COc1ccc(C(=O)Nn2c(SCC(=O)NCc3ccco3)nc3ccccc3c2=O)cc1,15.0,3.0,55.6*,3.4,13.4,64.9*,64.8*
COc1ccc(-c2noc(C3CCCN(C(=O)Nc4ccccc4F)C3)n2)cc1 (stereo not drawn),6.3,4.1,27.4*,-6.2,0.1,-2.8,-10.8
SMILES,SENP8 block-1,SENP7 block,HSP90 inh,SENP8 block-2,SENP6 inh,HSP90 confirm,luciferase ctr
O=S(=O)(Nc1cc(Sc2ncn[nH]2)c(O)c2ccccc12)c1ccccc1,30.8,71.8*,92.8*,24.7,78.5*,7.1,9.4*
COc1ccc(CCNC(=O)c2cc(-c3cc(Cl)cc(Cl)c3)oc2C)cc1,4.2,-1.3,18.9*,5.4,-3.2,6.4,-4.2
CCCOc1ccc(/C=N/Nc2ccc(C(=O)O)cc2)c(OCCC)c1,-429.2,nt,29.3*,nt,nt,43.7*,47.8*
O=C(NCCc1cccc(Cl)c1)c1ccc(OC2CCN(Cc3ccccn3)CC2)cc1,4.6,-3.0,21.8*,-2.7,3.6,18.6*,-6.5
O=C(COC(=O)Cc1ccccc1F)Nc1ccc(SC(F)F)cc1,3.9,-0.1,4.2,-8.3,-7.5,nt,nt
Cc1oc(-c2ccc(-c3ccccc3)cc2)nc1CN1CCN(CC(=O)N(C)C)CC1,-13.4,2.7,67.3*,-4.5,-1.3,79.0*,18.2*
Cc1cccc2cc(/C=N/NC(=O)CN3CCCCC3)c(Cl)nc12,nt,12.0,3.3,3.1,-3.1,nt,nt
Cc1ccc(N/C=C/C(=O)c2ccc(C)cc2)cc1,-296.0,19.1,4.0,-21.1,-13.3,nt,nt
CCSc1ncnc2c1sc1nc3c(cc12)COC(C)(C)C3,12.5,1.5,-1.0,-5.6,1.1,nt,nt
COc1cc(C2C(C#N)=C(N)Oc3n[nH]c(-c4cccs4)c32)cc(OC)c1O (stereo not drawn),6.8,12.2,23.8*,9.7,25.3,-2.8,-6.9
CCCc1[nH]n(-c2nc3ccccc3s2)c(=O)c1C=NCC(C)C,33.0,4.1,2.1,-3.6,-4.5,nt,nt
COc1ccc(OC)c(Nc2nc(-c3sc(N)nc3C)cs2)c1,-3.4,-0.5,26.0*,6.8,-4.8,2.3,-6.6
COc1cccc(/C(C)=N/NC(=O)c2ccc(N(C)C)cc2)c1,-67.1,44.6,4.1,54.8*,69.2*,nt,nt
COc1ccc(NC(=O)CCc2nc3ccccc3s2)c(OC)c1,18.4,3.9,-2.4,-0.8,-30.3,nt,nt
Cc1cc2nc(C)c(Cl)c(=O)n2[nH]1,-25.7,-7.1,-0.3,-3.2,-0.2,nt,nt
N#CCCN(CCC#N)C(=O)c1ccc(Cl)cc1,6.7,1.5,-1.1,7.2,3.8,nt,nt
COc1ccc(-c2nc(-c3ccncc3)no2)cc1OC,2.4,17.3,-6.0,13.1,27.5,nt,nt
COc1ccc(N(C(=O)c2ccco2)S(=O)(=O)c2ccc(F)cc2)cc1,16.7,-2.3,16.9*,-4.3,-10.7,-0.5,-3.7
CC(Oc1ccc2c(c1)oc(=O)c1ccccc12)C(=O)NC(Cc1c[nH]c2ccc(O)cc12)C(=O)O (stereo not drawn),-143.2,1.4,46.9*,-0.9,4.5,-2.4,-4.8
CC1CCc2nc(NC(=O)CSc3nc4ccccc4o3)sc2C1 (stereo not drawn),24.5,5.3,46.0*,-4.6,-2.6,50.8*,48.9*
Cc1[nH]n(-c2ccccc2)c(=O)c1C(c1ccccc1[N+](=O)[O-])C(C#N)C#N (stereo not drawn),-12.4,8.7,28.0*,-1.7,9.1,1.7,-3.8
